Laboratory results taken from PubChem BioAssay (NCATS).
Values joined by “and” are separate entries in the source; they are usually repeats but may differ in a detail not shown here. Equal values may be shown once. Records with an inconclusive call do not appear. Active and inactive are the calls of the source. Unless noted, calls follow the shape of the dose curve; as a rule, active = well fitted curve in the direction sought with a large enough effect; inconclusive = small, poorly fitted or top-dose-only effect, or another doubt; inactive = no such curve, though single readings can be large; an effect the other way counts as inactive or inconclusive.

Legend:
[1] = Cell Viability - HepG2 (AID 433; calls by dose curve;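 also: potency is read from the fitted curve at half-maximal effect; potency for ATP loss meaning cytotoxicity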); conditions: qHTS
In short: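 In this qHTS format, a 40 h, 37 °C compound incubation of HepG2 cells in complete medium precedes a 20 min CellTiter-Glo step at room temperature. Tamoxifen and doxorubicin serve as positive controls; Hill-equation fits yield AC50.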

[2] = Cell Viability - MRC5 (AID 434; calls by dose curve;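 also: potency is read from the fitted curve at half-maximal effect; potency reflects cytotoxicity seen as loss of intracellular ATP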); conditions: MRC5 lung fibroblast viability, qHTS
In short: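 AC50 values come from Hill-equation fits of intracellular ATP loss, measured by CellTiter-Glo luminescence. Normal lung fibroblasts (MRC5) had 40 hr compound treatment at 37 C, normalized between DMSO and 100 uM tamoxifen.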

[3] = Cell Viability - SK-N-SH (AID 435; calls by dose curve;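 also: potency is read from the fitted curve at half-maximal effect; compound exposure lasted 40 h at 37 °C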); conditions: SK-N-SH neuroblastoma cell viability qHTS
In short: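 Human neuroblastoma line, 40 h exposure at 37 °C, ATP quantified via luciferase luminescence; DMSO and 100 uM tamoxifen define 0 and 100% inhibition for AC50 fitting.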

[4] = Cell Viability - HUV-EC-C (AID 542); conditions: HUV-EC-C endothelial cell viability, qHTS; series mostly up to 92.2 µM; also: % is scaled to controls: 0 for no effect and ±100 for the full control effect; nearly all actives have a fitted effect of over 35% in size
In short: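 Cells were seeded at 1000 per well and incubated 5 hr at 37 °C before compound addition. After 40 hr at 37 °C, CellTiter-Glo reagent was added for 20 min and luminescence read. AC50 values came from Hill-equation modelling.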

[5] = Cell Viability - Renal Proximal Tubule (AID 545); conditions: renal proximal tubule cells viability; at 91.7 µM (top of the series), primary cells of rat origin unless noted; also: nearly all actives have a fitted effect of over 40% in size
In short: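 In this qHTS format, normal rat kidney-derived proximal tubule cells in complete culture medium receive compound titrations, then sit 40 hours at 37 °C before luciferase-based ATP quantitation; potency is reported as AC50 from concentration-response curves.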

[6] = Cell Viability - Mesenchymal (AID 546); conditions: mesenchymal cells viability, qHTS; series mostly up to 91.7 µM;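 also: cells exposed to compound for 40 hours before reading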
In short: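 CellTiter-Glo luminescence (intracellular ATP, 20 min room temperature) after 40 hr compound exposure at 37 °C of 1000 glomerulus-derived human kidney mesenchymal cells/well; AC50 values obtained by fitting qHTS concentration-response data to the Hill equation.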

[7] = Cellular Toxicity (caspase-3) Jurkat (AID 655); conditions: Jurkat caspase-3 activation, luminescence, DMSO = 0%, tamoxifen = 100%; at 92.2 µM (top of the series);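 also: cells exposed to compound for 16 h at 37 °C before reading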
In short: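 qHTS in human Jurkat T-cell leukemia line: 16 hr compound treatment at 37 °C, caspase-3/7 activity measured by Caspase-Glo luminescence. AC50 derived from Hill equation.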

[8] = Cellular Toxicity (caspase-3) HUV-EC-C (AID 656); conditions: HUV-EC-C cells, caspase-3 activation (apoptosis), vehicle = 0, 100 µM tamoxifen = 100%; series mostly up to 92.2 µM
In short: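 Concentration-dependent caspase 3/7 induction was assessed in HUV-EC-C cells exposed for 16 hours. Data scaled between DMSO and tamoxifen (100 uM) controls.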

[9] = Cellular Toxicity (caspase-3) SHSY5Y (AID 657); conditions: SH-SY5Y caspase-3 activation, DMSO zero, 10 µM staurosporine = 100%; series mostly up to 91.7 µM;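 also: cells exposed to compound for 16 hours at 37 °C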
In short: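 Readout: caspase-cleaved peptide-aminoluciferin substrate driving luciferase light in SH-SY5Y neuroblastoma cells after 16 h treatment. Response normalized to DMSO and 10 uM staurosporine controls.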

[10] = Cellular Toxicity (caspase-3) BJ (AID 658); conditions: BJ fibroblasts, luminescence, normalized: DMSO 0%, staurosporine 100%; series mostly up to 91.7 µM
In short: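 Caspase-Glo 3/7 luminescence, read 1 hr after reagent at room temperature, in normal BJ fibroblasts exposed 16 hours at 37 °C. AC50 values from Hill-equation concentration-response, scaled between DMSO basal and 10 uM staurosporine as 100%.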

[11] = Cellular Toxicity (caspase-3) MRC-5 (AID 659); conditions: MRC-5 cells, luminescence, normalized: DMSO 0%, 10 µM staurosporine 100%; series mostly up to 91.7 µM
In short: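 Luminescent Caspase-Glo 3/7 read-out (1 h, room temperature) after a 16 h, 37 °C compound exposure of MRC-5 lung fibroblasts at 1500 cells/well. Concentration-response AC50 from Hill equation; 0% DMSO, 100% 10 uM staurosporine.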

[12] = Cellular Toxicity (caspase-3) Mesangial (AID 660); conditions: mesangial cells, normalized: DMSO 0%, 100 µM tamoxifen 100%; series mostly up to 91.7 µM;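 also: combined caspase 3 and 7 activity read by Caspase-Glo luminescence; cells exposed to compound for 16 h before the caspase read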
In short: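 Seed cells derived from normal human renal glomeruli, incubate 5 h, add compounds across concentrations and incubate 16 h at 37 °C. Caspase 3/7 activation is then quantified by luciferase light, with AC50 derived by Hill modeling.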

[13] = Cellular Toxicity (caspase-3) SK-N-SH (AID 661); conditions: SK-N-SH caspase-3 activation, qHTS, DMSO as zero, staurosporine as full; series mostly up to 91.7 µM
In short: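 Cells were seeded and incubated 5 hr at 37 °C, dosed with compound over a concentration range for 16 hr, then given Caspase-Glo 3/7 reagent for 1 hr at room temperature before luminescence reading.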

[14] = Cellular Toxicity (caspase-3) H-4-II-E (AID 663); conditions: H-4-II-E rat hepatoma, scaled: DMSO 0%, 100 µM tamoxifen 100%; series mostly up to 92.2 µM;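 also: cells exposed to compound for 16 hr before readout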
In short: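 Caspase 3/7 activation measured by luminescent aminoluciferin substrate cleavage after 16 hr compound treatment of H-4-II-E cells in complete medium. Increase normalized between DMSO (basal) and 100 uM tamoxifen (100%); Hill-equation AC50 from concentration-response.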

[15] = Cellular Toxicity (caspase-3) Renal Proximal Tubule (AID 667); conditions: renal proximal tubule cells; at 91.7 µM (top of the series), primary cells freshly taken from rat, solvent-only wells 0%, staurosporine 100% unless noted;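 also: cells exposed to compound for 16 hours at 37 °C before detection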
In short: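 Caspase-Glo 3/7 read-out, rat primary kidney proximal tubule cells. Compound exposure 16 h, 37 °C; detection after 1 h at RT. Activity scaled to DMSO and 10 uM staurosporine.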

[16] = MultiTox-Fluor Cytotoxicity Assay - LYMP1-001 - Dead Cells (AID 946); conditions: LYMP1-001 lymphoblastoid cells, dead-cell protease fluorescence; series mostly up to 92.2 µM
In short: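 Seed 2500 LYMP1-001 cells/well, incubate 5 hr at 37 C; add compound, 16 hr at 37 C; add MultiTox-Fluor reagent, 60 min RT; read dead-cell fluorescence Ex/Em=485/520. Normalize to DMSO and 15 uM tetraoctylammonium bromide.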

[17] = Cell Viability - LYMP1-002 - Assay at 16 hr (AID 948); conditions: LYMP1-002 lymphoblastoid cell viability; series mostly up to 92.2 µM;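 also: 0% = DMSO alone and full effect = 92 µM tetraoctylammonium bromide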
In short: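 In this qHTS, lymphoblastoid LYMP1-002 cells (human) receive compounds for 16 hr at 37 C. Viability is taken from CellTiter-Glo ATP luminescence, and AC50 derives from standard Hill fits.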

[18] = MultiTox-Fluor Cytotoxicity Assay - LYMP1-003 - Dead Cells (AID 961); conditions: LYMP1-003 lymphoblastoid cells, dead-cell protease fluorescence; series mostly up to 92.2 µM; also: nearly all actives have a fitted effect of over 70% in size
In short: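 LYMP1-003 lymphoblastoid, 2500 cells/well, 5 hr settle then 16 hr cpd at 37 C; MultiTox-Fluor reagent 60 min RT; Ex/Em 485/520 dead-cell signal; norm. DMSO = 0%, 15 uM tetraoctylammonium bromide = 100%; Hill AC50.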

[19] = qHTS assay for cell viability of HEK293 cells (AID 743288); conditions: ATP luminescence (CellTiter-Glo), 18 h; max response: active compounds read low; also: % is scaled to controls: 0 for no effect and ±100 for the full control effect; nearly all actives have a fitted effect of over 50% in size
In short: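 HEK293, 18 h, 37 C, ATP luminescence. Cells at 2,000/well were allowed at least 5 h to settle before dosing; CellTiter-Glo developed 30 min at RT.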

[20] = qHTS assay for cell viability of the p53RE-bla HCT-116 cell line (AID 743292); conditions: p53RE-bla HCT-116 viability, ATP luminescence, 16 h; series mostly up to 95 µM; also: % is scaled to controls: 0 for no effect and ±100 for the full control effect; nearly all actives have a fitted effect of over 55% in size
In short: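 Luminescent ATP quantitation (CellTiter-Glo) served as the viability read-out; reagent was added after 16 h compound exposure at 37 C and read after 30 min at room temperature. Cells: p53RE-bla HCT-116, 4,000 per well.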

O=[N+]([O-])c1cccc2ccccc12
inactive: Potency [1] > 92 µM | Potency [2] > 92 µM | Potency [3] > 92 µM | Potency [4] | activity change, negative = cytotoxicity [5] -0.153% | outcome [6] | caspase-3 activation [7] -1.75% | outcome [8] | outcome [9] | outcome [10] | outcome [11] | outcome [12] | outcome [13] | outcome [14] | caspase-3 activation [15] -1.57% | Potency [16] | Potency [17] | Potency [18] | max response [19] -12% and 2.53% | Potency [20]

CCOc1ccc(N)cc1
inactive: Potency [1] > 92 µM | Potency [2] > 92 µM | Potency [3] > 92 µM | Potency [4] | activity change, negative = cytotoxicity [5] -1.23% | outcome [6] | caspase-3 activation [7] -0.901% | outcome [8] | outcome [9] | outcome [10] | outcome [11] | outcome [12] | outcome [13] | outcome [14] | caspase-3 activation [15] -17.4% | Potency [16] | Potency [17] | Potency [18] | max response [19] 7.24% | Potency [20]

C=C(C)C(=O)OCC1CO1 (stereo not given)
inactive: Potency [1] > 92 µM | Potency [2] > 92 µM | Potency [3] > 92 µM | Potency [4] | activity change, negative = cytotoxicity [5] -4.58% | outcome [6] | caspase-3 activation [7] 1.42% | outcome [8] | outcome [9] | outcome [10] | outcome [11] | outcome [12] | outcome [13] | outcome [14] | caspase-3 activation [15] -4.2% | Potency [16] | Potency [17] | Potency [18] | max response [19] 3.25% | Potency [20]

ClC(Cl)(Cl)c1ccccc1
inactive: Potency [1] > 92 µM | Potency [2] > 92 µM | Potency [3] > 92 µM | Potency [4] | activity change, negative = cytotoxicity [5] -4.93% and -2.74% | outcome [6] | caspase-3 activation [7] 18.2% and -0.502% | outcome [8] | outcome [9] | outcome [10] | outcome [11] | outcome [12] | outcome [13] | outcome [14] | caspase-3 activation [15] -4.62% and -2.75% | Potency [16] | Potency [17] | Potency [18] | max response [19] -4.96% and -3.96% | Potency [20]

ClC(Cl)=C(Cl)Cl
inactive: Potency [1] > 92 µM | Potency [2] > 92 µM | Potency [3] > 92 µM | Potency [4] | activity change, negative = cytotoxicity [5] -15.6% and -5.24% | outcome [6] | caspase-3 activation [7] -0.349% and -0.592% | outcome [8] | outcome [9] | outcome [10] | outcome [11] | outcome [12] | outcome [13] | outcome [14] | caspase-3 activation [15] 1.99% and -8.12% | Potency [16] | Potency [17] | Potency [18] | max response [19] 2.96% and -9.63% | Potency [20]

C=C(C)C#N
inactive: Potency [1] > 92 µM | Potency [2] > 92 µM | Potency [3] > 92 µM | Potency [4] | activity change, negative = cytotoxicity [5] 0.281% | outcome [6] | caspase-3 activation [7] 1.57% | outcome [8] | outcome [9] | outcome [10] | outcome [11] | outcome [12] | outcome [13] | outcome [14] | caspase-3 activation [15] 7.27% | Potency [16] | Potency [17] | Potency [18] | max response [19] -2.82% and -11% | Potency [20]

CC(=O)[O-].CC(=O)[O-].O.O.O.[Pb+2]
inactive: Potency [1] > 92 µM | Potency [2] > 92 µM | Potency [3] > 92 µM | Potency [4] | activity change, negative = cytotoxicity [5] -5.61% and -0.959% | outcome [6] | caspase-3 activation [7] 1.15% and 0.852% | outcome [8] | outcome [9] | outcome [10] | outcome [11] | outcome [12] | outcome [13] | outcome [14] | caspase-3 activation [15] -9.48% and -1.66% | Potency [16] | Potency [17] | Potency [18] | max response [19] -11.3% and -5.22% | Potency [20]

O=C(Cl)/C=C/C(=O)Cl
inactive: Potency [1] > 92 µM | Potency [2] > 92 µM | Potency [3] > 92 µM | Potency [4] | activity change, negative = cytotoxicity [5] 2.59% | outcome [6] | caspase-3 activation [7] 0.334% | outcome [8] | outcome [9] | outcome [10] | outcome [11] | outcome [12] | outcome [13] | outcome [14] | caspase-3 activation [15] -3.63% | Potency [16] | Potency [17] | Potency [18] | max response [19] 1.49% | Potency [20]

CCN(CC)c1ccccc1
inactive: Potency [1] > 92 µM | Potency [2] > 92 µM | Potency [3] > 92 µM | Potency [4] | activity change, negative = cytotoxicity [5] -4.65% | outcome [6] | caspase-3 activation [7] -0.552% | outcome [8] | outcome [9] | outcome [10] | outcome [11] | outcome [12] | outcome [13] | outcome [14] | caspase-3 activation [15] 2.98% | Potency [16] | Potency [17] | Potency [18] | max response [19] -9.99% | Potency [20]

C=CCOC(C)=O
inactive: Potency [1] > 92 µM | Potency [2] > 92 µM | Potency [3] > 92 µM | Potency [4] | activity change, negative = cytotoxicity [5] -1.33% | outcome [6] | caspase-3 activation [7] 0.277% | outcome [8] | outcome [9] | outcome [10] | outcome [11] | outcome [12] | outcome [13] | outcome [14] | caspase-3 activation [15] -7.63% | Potency [16] | Potency [17] | Potency [18] | max response [19] -4.78% | Potency [20]
